Our source for the growth values is PubChem BioAssay (NCI).

Compounds without any hit were thinned out: in the full panel of roughly 83,000, 20% have a hit.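 Values shown are percent growth following 48 h exposure of cells in 96-well plates to a single concentration of compound; below 10 was considered active.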 Unmarked numbers belong to inactive results. Activity calls are given as the source filed them.

The assay concerns MDA-MB-468 breast. The assay can be described thus: NCI-60 one-dose screen, 48 h (100 = growth as untreated, 0 = no growth, -100 = all killed). To be noted: 10 µM unless noted.
Regarding `COc1cc(-c2ccc3ncnc(NC(C)c4ccccc4)c3c2)cnc1OC` (stereo not given), the growth is -3.02% (active).
`C=C1C(=O)O[C@H]2[C@H]1CC/C(COC(=O)c1cc(OC)c(OC)c(OC)c1)=C\CC[C@@]1(C)O[C@@H]21`: the growth is -33.2% (active).
For `Cc1cc(C)c([I+]c2c(C)cc(C)cc2C)c(C)c1`, the growth is -41.9% (active).
Then `O=S(=O)(NCCNc1nccc(-c2c(-c3ccc(F)cc3)nc3sccn23)n1)c1ccc2ccccc2c1`, with 76.4%; and `O=c1oc2ccccc2cc1C1=NN=C(SCc2ccccc2)SC1`, with 118%.
On to `CCOC(=O)C(O)C(O)C(=O)OCC` (stereo not given), for which the growth was 102%.
Then `COc1ccc(/C=C/C(=O)c2cc(S(N)(=O)=O)c(OC)cc2OC)cc1`, with -6.04% (active); and `C=C1CCC2C3(C)COC(c4ccc(NC(C)=O)cc4)OC3CCC2(C)C1C/C=C1/C(=O)OCC1O` (stereo not given), with 19.3%.
Then `COC(=O)c1ccc2c(c1)Oc1ccc(Cl)cc1-c1cc(C)nn1-2`, with 87%.
As for `NS(=O)(=O)c1ccc(Br)cc1`, the figure is 102%; as for `CCOC(=O)[C@@H]1[C@H](c2ccccc2)[C@H]([N+](=O)[O-])[C@H](c2cn(-c3ccccc3)nc2C)N1Cc1ccccc1`, 82.9%.
With `Cc1ccc(C(O)C2=CC(=O)c3ccccc3C2=O)cc1` (stereo not given), the growth is 96.5%.
With `Nc1ccn(Cc2nnc(CCC(=O)c3nc4ccccc4[nH]3)o2)c(=O)n1`, the growth was 79%.
As for `CN1C(=O)N(C)C2C1NC(=S)N2/N=C/C=C/c1ccccc1[N+](=O)[O-]` (stereo not given), the figure is 6.39% (active); as for `Cc1ccc2c(c1)CC(O)CC1C(=O)N(CCO)CC(=O)N21` (stereo not given), 96%.
